This is an account of results in PubChem BioAssay AID652067 (The Scripps Research Institute Molecular Screening Center, 2013).

The campaign covered roughly 370,000 compounds. About 5,400 (1.5%) were called active. What follows is part of a selection rich in actives, with near analogues and random picks from the rest. A number with no mark means an inactive call.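 Rule for the calls: active = activation above the mean of all tested compounds plus 3 SD (cut at about 5.5% in these data); inactive = the rest.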

This test concerns DAF-12 nuclear receptor (Haemonchus contortus). The test is described as follows: hcDAF-12 driven luciferase reporter activation – cell-based, luminescence, HEK293, lit1-tk-luc reporter, primary screen (AID 652067).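 Note: 100% = response to 3 µM Δ7-dafachronic acid high control.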 To be noted: HEK293 hcDAF-12 lit1-tk-luc reporter, at 6.8 µM, active compounds read high, 0% DMSO, 100% Δ7-dafachronic acid. (In general: A reporter such as luciferase makes a cellular process visible.)
Take `O=C(OC12CCCN(C1)/C(=C/c1cccnc1)C2)C1CCCC1` (stereo not given): the activation is -3.57%.
Under `O=S(=O)(Nc1ccc2nc(-c3ccco3)[nH]c2c1)c1ccccc1` stands 1.02%; under `NNc1nc2c(Cl)cccc2s1`, 10% (active); under `COc1ccc(OC)c(-n2c(=S)[nH]c3cc(C(=O)N4CCCCC4)ccc3c2=O)c1`, -1.94%.
With `CN(Cc1ccccc1Cl)C(=O)C1CCC(=O)N(CCc2cccc(F)c2)C1` (stereo not given), the activation was -0.75%.
For `O=c1c2c(nc3cc(-c4cccc(Cl)c4)[nH]n13)CCCC2`, the activation was 8.74% (active).
Consider `Cc1cccc(-n2nc3c(c2NC(=O)c2cc4ccccc4o2)CS(=O)(=O)C3)c1`, for which the activation was 1.51%.
The figure for `COc1cccc(N(C(=O)CNC(=O)c2ccco2)C(C(=O)NC2CCCCC2)c2cccnc2)c1` (stereo not given) is -0.65%; for `Cc1c[nH]c2cccc(-c3ccc(Cl)cc3)c12` it is 2.81%.
For `Cc1csc(NC(=O)CN2CCCCCC2)n1`, the activation was 0.84%.
The figure for `O=C(N/N=C\C1CC=CCC1)c1ccc(Br)o1` (stereo not given) is 6.56% (active); for `CC(=O)c1cccc(NC(=O)COc2ccc(S(=O)(=O)N3CCOCC3)cc2)c1` it is -0.45%; for `CCc1nc(SCC(=O)Nc2ccccc2OC)n[nH]1` it is -0.29%.
As for `COc1ccc(CCNC(=O)CSc2nc3c([nH]2)c(=O)n(C)c(=O)n3C)cc1`, the activation was -0.84%.
For the compound `O=C(NCCc1ccccc1)Oc1ccc(Cl)cc1`, the activation was 2.6%.
On to `O=[N+]([O-])c1ccc2nc(-c3ccccn3)[nH]c2c1`, for which the activation is 5.76% (active).
For the compound `COc1ccc(C(=O)COC(=O)c2ccc3ccccc3n2)cc1`, the activation was 0.42%.
Take `CCNC(=O)c1cccc(NC(=O)C2CC(=O)N(CCc3ccccc3)C2)c1` (stereo not given): the activation was -0.37%.
For the compound `Cc1csc(SCC(=O)Nc2sccc2C#N)n1`, the activation was 6.55% (active).
`C=CCN1C(=O)[C@@H](CC(=O)NCC2CCCCC2)[C@]2(C(=O)OC)CCCCC=C12`: the activation is -1.65%.
`COc1ccc(C(=O)OCCN2CCN(C3CN(Cc4cn(Cc5ccccc5F)nn4)S(=O)(=O)C3)CC2)cc1OC` (stereo not given): the activation is -3.13%.
For `CCCNC(=O)Nc1ccc2c(c1)C(=O)N(C)[C@H]1CC[C@H](CC(=O)NCC3CCCCC3)O[C@@H]1CO2`, the activation was 1.19%.
As to `COc1ccc(OC)c(NC(=O)c2cccc(S(=O)(=O)N3CCN(C(C)=O)CC3)c2)c1`, the activation is 0.25%.
As to `CC(=O)N1C(=O)/C(=C2\SC(=S)N(NC(=O)c3ccc(O)cc3)C2=O)c2ccccc21`, the activation was 8.31% (active).
With `Cc1cc(CN(C)C(=O)c2cc(COc3ccc(C)c(C)c3)on2)n[nH]1`, the activation is -1.73%.
As for `COc1ccccc1CCNC(=O)C1CCN(c2nc(C)cc(C)n2)CC1`, the activation is -0.5%.
The figure for `Cc1cc2ncn(CCCCOc3ccccc3)c2cc1C` is -1.91%.
As for `COC(=O)[C@]12C[C@H](CC(=O)NCCc3ccccc3OC)C(=O)N(Cc3ccco3)C1=C[C@H](C(C)C)O[C@@H]2C1CC1`, the activation is -3.62%.
The figure for `Cn1c(SCC(=O)NC2CCCCC2)nnc1-c1cc2ccccc2o1` is -0.36%; for `CCCCCCCCN1C(=O)[C@@H](CC(=O)N2CCN(C(=O)OCC)CC2)C[C@@]2(C(=O)OC)C1=C[C@H](C1CCCC1)O[C@@H]2C` it is -0.68%; for `O=C(CSc1nnc(-c2ccccn2)n1-c1ccccc1)Nc1ccc2c(c1)OCO2` it is -1.02%.
As to `O=C(NCCC1=CCCCC1)C1CCN(S(=O)(=O)c2ccc(Cl)s2)CC1`, the activation is -1.29%.
With `Cc1ccnc(N2C(=O)c3ccc([N+](=O)[O-])cc3C2=O)c1`, the activation was -1.07%.
Consider `CSc1ccc(C=Nn2c(-c3ccc(F)cc3)n[nH]c2=S)cc1`, for which the activation is -0.55%.
For `Cc1cc(NC(=O)COc2ccccc2C#N)no1`, the activation is 3.78%.
With `CCOC(=O)c1ccc(-c2ccc3ncnc(N(C)Cc4sccc4C)c3c2)o1`, the activation was 0.56%.
The figure for `CN(C)c1ccnc2sc(C(=O)c3ccccc3)c(N)c12` is 6.4% (active).
Take `CN(C(=O)Cn1nnc(-c2ccc(F)cc2)n1)C1CCS(=O)(=O)C1` (stereo not given): the activation is 0.43%.
With `Cc1ccnc(NC(=O)Cn2ccc([N+](=O)[O-])n2)c1`, the activation was 0.29%.
For the compound `O=C(Nc1ccccc1F)c1ccccc1-c1ccccc1`, the activation is -2.35%.
Under `CCOC(=O)[C@]12CCCC3=C1N(CCC3)C(=O)[C@@H](CC(=O)N1CCSCC1)C2` stands -2.29%.
In the case of `CC1=C(N2CCN(c3ncccn3)CC2)CCC1=O`, the activation is -1.78%.
On to `CCOc1ccccc1C(=O)N1CCC[C@@H]1C(=O)N1CCC[C@H]1C(=O)NCc1ccccc1`, for which the activation was -0.98%.
In the case of `CCOC(=O)c1nc(-c2ccc3c(c2)OCO3)[nH]c1C`, the activation was 4.99%.
In the case of `CCOc1ccc2nc(C(=O)N3CCCC(C)C3)sc2c1` (stereo not given), the activation is 7.97% (active).
For the compound `Cc1nc2cc(NCc3cccs3)ccc2n1C`, the activation was 1.2%.
In the case of `Nc1ccn([C@@H]2O[C@H](C(=O)N[C@H]3CCCCNC3=O)[C@@H](O)[C@H]2O)c(=O)n1`, the activation is 0.58%.
The figure for `Cc1ccccc1Nc1nnc(SCC(=O)c2cc3ccccc3o2)s1` is 7.93% (active); for `N/C(=N\OC(=O)Cc1ccc([N+](=O)[O-])cc1)c1ccccn1` it is 1.92%; for `Nc1nc(Nc2ccccc2F)nc(NC2CCCCC2)c1[N+](=O)[O-]` it is -1.49%.
Take `CC(=O)OC12CCCN(C1)/C(=C/c1ccncc1)C2` (stereo not given): the activation is -0.38%.
As to `O=C(Nc1ccc2ccccc2c1)Nc1ccc2snnc2c1`, the activation is -0.5%.
Under `N#Cc1ccsc1NC(=O)CN1CCCCC1` stands -2.18%; under `N[C@@H](Cc1ccccc1)C(=O)N1CCC[C@@H]1C(=O)N1CCC2CCN(S(=O)(=O)c3ccccc3)CC21` (stereo not given in full), -1.99%; under `O=C(NCc1ccc(F)cc1)C1CCN(C(=O)Nc2ccc(F)cc2)CC1`, -1.57%.
`CC(C)CNC(=O)OCc1cn(Cc2ccc(F)cc2)nn1`: the activation was -2.06%.
As for `O=C(Nc1cccc2cccnc12)c1cccc(Cl)c1`, the activation was 5.97% (active).
On to `CCCCn1c(N)c(N(CC(C)C)C(=O)c2cccc(S(=O)(=O)N3CC(C)OC(C)C3)c2)c(=O)[nH]c1=O` (stereo not given), for which the activation is 6.01% (active).
Take `O=C(COc1cccc(Cl)c1)NCc1ccccc1`: the activation is 6.74% (active).
In the case of `CC(C)C(=O)Nc1ccc2c(c1)oc1ccccc12`, the activation was 6.7% (active).
As to `CC(C)c1nc2cc(C(=O)NC(C)c3cnn(C)c3)ccc2o1` (stereo not given), the activation is -1.66%.
As for `CCN(C(=O)[C@@H](C1CC1)[C@@H](O)c1ccc2ccccc2c1)c1ccccc1`, the activation was -0.38%.
Consider `CC(=O)Oc1ccc2c(=O)oc(-c3ccc([N+](=O)[O-])cc3)nc2c1`, for which the activation was -2.73%.
The figure for `Fc1ccc2cnc(-c3ccccc3)cc2c1` is 6.9% (active); for `O=C(Nc1ccc2nc3n(c(=O)c2c1)CCCC3)c1ccc(Cl)nc1` it is -2.27%.
Under `Cc1cc2nnc(SCC(=O)N3CCN(c4ccccc4)CC3)n2c(N)n1` stands -2.55%.
The figure for `C/C(=N\Nc1nc2ccccc2[nH]1)c1cccs1` is 5.49%.
As for `CCOC(=O)c1cn[nH]c1NC(=S)Nc1ccccc1`, the activation was 7.58% (active).
Under `CCC(C)[C@@H](C(=O)OC)N(CCc1cn(Cc2ccccc2)nn1)S(=O)(=O)c1ccccc1Br` (stereo not given in full) stands -2.4%.
The figure for `CCOc1ccc(C(O)Cn2c(=N)n(CCN3CCCCC3)c3ccccc32)cc1` (stereo not given) is -0.25%; for `CN1CCN(CCNC(=O)Nc2ccccc2[N+](=O)[O-])CC1` it is -0.05%; for `Cc1ccc(S(=O)(=O)C(C#N)c2nc3ccccc3nc2N2CCCC2)cc1C` (stereo not given) it is -0.94%.
The figure for `CCCCCCCCNS(=O)(=O)/C=C/c1cc(C)ccc1CNC(=O)OC(C)(C)C` is -0.7%.
Regarding `Cc1ccc(NC(=O)CC2C(=O)N(Cc3ccccc3)C(=S)N2NC(=O)c2cccc(F)c2)c(C)c1` (stereo not given), the activation was 0.38%.
Under `CC(C)c1ccc(Nc2ncccc2C#N)cc1` stands 5.74% (active); under `N#Cc1c(NC(=O)C2CCCO2)sc2c1CCCCC2` (stereo not given), 6.65% (active).
For `COCCN1CCN(C(=O)c2cc(COc3ccc(F)cc3Cl)on2)CC1`, the activation was -1.75%.
On to `CC(C)(C)C1CCC(=NNC(=O)c2ccc(Br)o2)CC1` (stereo not given), for which the activation is 0.02%.
For the compound `Cc1ccsc1C(=O)NC1CCCCC1C` (stereo not given), the activation is -1.43%.
As to `Cc1ccc(-n2c(SCC(=O)Nc3ccc4c(c3)OCO4)nnc2-c2ccccn2)cc1`, the activation is -2.82%.
For the compound `Cc1cc(NC(=O)c2ccco2)c(=O)n(Cc2c(F)cccc2Cl)c1`, the activation was -0.57%.
As to `Cc1ccccc1NC(=O)N1CCCC1C(=O)NCc1ccccc1` (stereo not given), the activation was 0.56%.
Consider `CC(C)CNc1cccc2c1S(=O)(=O)N[C@H](C)CO2`, for which the activation is -1.2%.
Take `CC(C)CNS(=O)(=O)CC1NCCc2ccccc21` (stereo not given): the activation is -2.97%.
`NC(=O)CSc1c[nH]c2ccccc12`: the activation was 6.34% (active).
Take `Cc1ccccc1NC(=O)CCOc1ccccc1`: the activation was 0.95%.
Regarding `O=C(c1cc(-c2ccc(O)cc2)on1)N1CCOCC1`, the activation was 6.07% (active).
As for `CCC(C)C(=O)Nc1cc([N+](=O)[O-])ccc1Cl` (stereo not given), the activation is 1.23%.
Consider `COc1ccc(-c2cc3ncccc3cn2)cc1`, for which the activation is 7.99% (active).
In the case of `COC(=O)[C@]12C[C@H](CC(=O)NCCc3ccccc3OC)C(=O)N(Cc3ccccc3)C1=C[C@H](C(C)C)O[C@@H]2C1CC1`, the activation was -0.81%.
